High-throughput results as filed in PubChem BioAssay.
A selection: hits, their analogues and other compounds. The true share with any hit is near 6.5%.
Lassa entry inh: inhibitors of Lassa virus binding or cell entry | Lassa virus pseudotype entry inhibition, cell reporter | Potency, µM (highest dose often 37.9 µM), usual class: inhibitors | 300,000 compounds, 1.2% hits | AID 540256; calls by dose curve; tested in HEK293 cells; note: nearly all actives have a fitted effect of over 50% in size
Marburg entry inh: Marburg virus entry inhibition. Potency, µM (top dose mostly 37.8 µM), actives largely listed as inhibitors. 300,000 compounds, 1.8% hits. Marburg virus pseudotyped entry inhibition, cell reporter. AID 540276; calls by dose curve; tested in HEK293 cells
HCMV antiviral: inhibitors of human cytomegalovirus | HFF cells, HCMV-luciferase reporter, 72 h; stronger effect = lower value | activity change, negative = inhibition, % at 57.5 µM | 410,000 compounds, 4.5% hits | AID 1259415; in the data active = activity change below about -60%; inconclusive = no clear call, values can overlap the other calls; inactive = above about -39%
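After 16 h attachment at 37C, HFF cells received test compound and HCMV-luciferase (1 PFU/cell); reporter luminescence read 72 h later, data normalized against buffer-only and known inhibitor Salinomycin.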
VACV Venus inh: vaccinia inhibition (Venus reporter). Potency, µM (titrated, usually from 36.5 µM), actives largely listed as inhibitors. Vaccinia virus Venus reporter expression, fluorescence. 330,000 compounds, 0.46% hits; calls by dose curve; tested in A549 cells; note: nearly all actives have a fitted effect of over 30% in size
Vaccinia mCherry: inhibitors of vaccinia virus infection (mCherry reporter signal). Vaccinia virus mCherry reporter infection, fluorescence. Potency, µM (top dose mostly 36.5 µM), usual class: inhibitors. 310,000 compounds, 0.63% hits; calls by dose curve; tested in A549 cells; note: nearly all actives have a fitted effect of over 35% in size
FMDV antiviral: antivirals against foot and mouth disease virus | FMDV antiviral cell-based qHTS | AID 1159524 | Potency, µM (highest dose often 57.9 µM), actives largely listed as inhibitors | 410,000 compounds, 1.2% hits; calls by dose curve; tested in HEK293T cells; note: read-out not given here; nearly all actives have a fitted effect of over 45% in size
Each line names hits and unclear results; the compound was inactive in the other large screens.

Cc1ccsc1/C=N/Nc1ccc(C(=O)O)cc1	FMDV antiviral 8.9µM (no result: Lassa entry inh, Marburg entry inh, VACV Venus inh, Vaccinia mCherry)
COc1ccc(-c2noc(-c3ccc(NCC4CCCO4)c([N+](=O)[O-])c3)n2)cc1OC (stereo unspecified)	none
CCN(CC)S(=O)(=O)c1cccc(NC(=O)CCSc2ccc(Cl)cc2)c1	Lassa entry inh 13µM, Marburg entry inh inconclusive, HCMV antiviral inconclusive, VACV Venus inh inconclusive, Vaccinia mCherry inconclusive
Cc1ccc2nc(SCc3nc4c(cnn4-c4ccccc4)c(=O)[nH]3)[nH]c2c1	Lassa entry inh inconclusive, Marburg entry inh inconclusive, HCMV antiviral -83, FMDV antiviral 11µM
Cc1ccc(F)cc1NC(=O)COC(=O)c1ccc(S(C)(=O)=O)c([N+](=O)[O-])c1	none (no result: Lassa entry inh, Marburg entry inh, HCMV antiviral, FMDV antiviral)
O=C(CCc1ccc(F)c(F)c1)NC1CCCN(Cc2ccc(Cl)cc2)C1 (stereo unspecified)	Marburg entry inh 11.2µM
O=C(c1ccccc1)N1CCN(C(=O)N2CCOCC2)CC1	none (no result: VACV Venus inh, Vaccinia mCherry)
COc1ccc(NC(=O)c2noc3c2CCCC3)cc1Cl	Lassa entry inh inconclusive (no result: Marburg entry inh)
Cc1ccc(C)c(NC(=O)CN2C(=O)c3cccc4cccc2c34)c1	VACV Venus inh inconclusive
CCOC(=O)/C(=C/c1c(C)n(C)c2ccc([N+](=O)[O-])cc12)C(C)=O	Marburg entry inh inconclusive, HCMV antiviral -85, FMDV antiviral 13µM
CCCCc1c(-c2ccc(OC)c(OC)c2)ncn1CCc1ccccc1OC	HCMV antiviral -93.6, Vaccinia mCherry inconclusive, FMDV antiviral inconclusive (no result: Lassa entry inh, Marburg entry inh)
O=C(CCc1ccccc1)NCC(=O)N/N=C/c1ccc2c(c1)OCO2	Marburg entry inh inconclusive, HCMV antiviral inconclusive
CCN(CC)CCNC1=NCCn2c1cc1cc(OC)ccc12	Lassa entry inh 8.2µM, Marburg entry inh inconclusive (no result: VACV Venus inh, Vaccinia mCherry)
CCN(CC)CCNC(=S)Nc1ccc2nc(N3CCCC3)cc(C)c2c1	Lassa entry inh inconclusive, Marburg entry inh 4.1µM (no result: VACV Venus inh, Vaccinia mCherry)
CC(=O)N1c2ccc(S(=O)(=O)NCC3CCC(C(=O)Nc4cccc(F)c4)CC3)cc2CC1C (stereo unspecified)	Lassa entry inh inconclusive, HCMV antiviral -77, VACV Venus inh inconclusive, FMDV antiviral 20µM (no result: Marburg entry inh)
c1ccc2c(CCNc3ncnc4nc[nH]c34)cccc2c1	Marburg entry inh inconclusive, FMDV antiviral 31.6µM (no result: VACV Venus inh, Vaccinia mCherry)
CCCCNC(=O)C(NC(=O)c1ccc(-c2ccccc2)cc1)C(=O)c1ccccc1 (stereo unspecified)	HCMV antiviral -81 (no result: Lassa entry inh, Marburg entry inh)
CC(C)C(=O)N1CCN(c2ccc(NC(=O)c3cccs3)cc2)CC1	none
CCOC(=O)N1CCc2c(sc3c2c(=O)n(Cc2ccccc2)c(=O)n3Cc2ccccc2F)C1	none
O=C(c1ccco1)N1CCN(c2ncnc3scc(-c4cccs4)c23)CC1	Lassa entry inh inconclusive, HCMV antiviral inconclusive, FMDV antiviral 22µM (no result: VACV Venus inh, Vaccinia mCherry)
O=C(C1CCC(CNc2nc(=S)[nH]c3ccccc23)CC1)N1CCN(c2ccccn2)CC1 (stereo unspecified)	HCMV antiviral -107.4, FMDV antiviral inconclusive
Cc1ccc(-n2nc3c(=O)n(C(C)C(=O)NCCC4=CCCCC4)nc(C)c3c2C)cc1 (stereo unspecified)	HCMV antiviral -61.4, FMDV antiviral 14.1µM (no result: Lassa entry inh, Marburg entry inh, VACV Venus inh, Vaccinia mCherry)
O=C(NC(=S)Nc1ccc(Oc2ccc(Cl)cc2)cc1)c1ccccc1	HCMV antiviral -87
CCOc1ccccc1NC(=O)N1CCC(N2CCN(Cc3ccccc3)C(=O)C2=O)CC1	none (no result: Marburg entry inh)
Cc1ccc2c(c1)c1c(c(=O)n(-c3ccccc3C)c(=O)n1Cc1cccc(F)c1)n2C	Lassa entry inh inconclusive, Vaccinia mCherry inconclusive (no result: Marburg entry inh)
CCN1C(=NCc2ccc(OC)cc2)NC(c2cccc(C(F)(F)F)c2)C(C(=O)OC)=C1C (stereo unspecified)	none (no result: Lassa entry inh, HCMV antiviral, VACV Venus inh, Vaccinia mCherry, FMDV antiviral)
CCOC(=O)COc1ccc(/C=C/[N+](=O)[O-])c(OCC(=O)OCC)c1	Lassa entry inh 20.6µM, Marburg entry inh 5.17µM, HCMV antiviral -104.8, FMDV antiviral 14.1µM (no result: VACV Venus inh, Vaccinia mCherry)
COc1ccc(NC(=O)N2CCN(Cc3nc4ccc(C)cc4o3)CC2)cc1OC	none (no result: Marburg entry inh)
COc1cc2sc3cc(NCc4ccc5c(c4)OCO5)ccc3c(=O)c2cc1OC	VACV Venus inh inconclusive, Vaccinia mCherry inconclusive (no result: Lassa entry inh, Marburg entry inh)
CC1(C)CC(=O)C2=C(C1)NC(Nc1nc3ccccc3o1)=NC2c1cccc(O)c1 (stereo unspecified)	VACV Venus inh inconclusive (no result: Lassa entry inh, Marburg entry inh, HCMV antiviral, FMDV antiviral)
Cc1nc2ccccc2c(=O)n1/N=C/c1ccc(O)cc1O	Vaccinia mCherry inconclusive
COc1ccc(NC(=O)c2ccccc2[N+](=O)[O-])cc1	HCMV antiviral inconclusive
CN(C)c1ccc(/C=N/NC(=O)c2ccc3c(c2)OCO3)cc1	HCMV antiviral -66 (no result: Lassa entry inh, Marburg entry inh, VACV Venus inh, Vaccinia mCherry)
CNC(=O)/C(C#N)=C/c1c(N(Cc2ccccc2)Cc2ccccc2)nc2ccccn2c1=O	Lassa entry inh 11µM, Marburg entry inh 16µM, VACV Venus inh inconclusive
CN(Cc1cnc2ccccn12)C1CCN(c2cccc(NC(=O)c3cccnc3)c2)CC1	none (no result: Lassa entry inh, Marburg entry inh, HCMV antiviral)
CCCCC(=O)NC(c1ccc(Cl)cc1)c1ccc2cccnc2c1O (stereo unspecified)	Lassa entry inh inconclusive, Marburg entry inh 4µM, HCMV antiviral -98, VACV Venus inh inconclusive, Vaccinia mCherry 6.3µM
O=C(NC1CCCC1)C(c1ccccc1F)N(C(=O)c1ccco1)C1CCCC1 (stereo unspecified)	none (no result: Vaccinia mCherry)
CCOc1ccc(NC(=O)c2cc(S(=O)(=O)N3CCc4ccccc43)ccc2F)cc1	Lassa entry inh inconclusive, HCMV antiviral inconclusive, VACV Venus inh inconclusive, Vaccinia mCherry inconclusive (no result: Marburg entry inh)
O=C1Nc2ccc(F)cc2C12OCCO2	none
C=CCn1c(C)cc(-c2csc(NCC)n2)c1C	Marburg entry inh inconclusive, HCMV antiviral -63
CC(C)Oc1ccc(-c2nc(NCC3CCCO3)c3ccccc3n2)cc1 (stereo unspecified)	Lassa entry inh inconclusive, Marburg entry inh inconclusive, HCMV antiviral -78.0, FMDV antiviral inconclusive
Cc1cc(N2CCN(C(=O)c3ccco3)CC2)nc(-c2ccccc2)n1	Lassa entry inh 11µM, Marburg entry inh inconclusive
O=C(CN1CCN(c2ncccn2)CC1)N1CCCc2c1c(=O)oc1ccc(O)cc21	VACV Venus inh inconclusive (no result: Vaccinia mCherry)
C[n+]1c2cc(N)ccc2cc2ccc(N)cc21	HCMV antiviral -99.0, VACV Venus inh inconclusive, Vaccinia mCherry 5.62µM, FMDV antiviral inconclusive (no result: Lassa entry inh, Marburg entry inh)
Cc1cc(C(=O)COC(=O)Cc2n[nH]c(=O)c3ccccc23)c(C)n1-c1cccc(C(F)(F)F)c1	Lassa entry inh inconclusive, Marburg entry inh 11.2µM, FMDV antiviral inconclusive
COCCOC(=O)C1=C(C)NC(C)=C(C(=O)OC/C=C/c2ccccc2)C1c1cccc([N+](=O)[O-])c1 (stereo unspecified)	Lassa entry inh 8.2µM, Marburg entry inh inconclusive, FMDV antiviral inconclusive (no result: HCMV antiviral, VACV Venus inh, Vaccinia mCherry)
CS(=O)(=O)c1ccc(Cn2c3c(c4cc(F)cc(F)c42)CCC[C@H]3CC(=O)O)cc1	none (no result: Lassa entry inh, Marburg entry inh, HCMV antiviral, VACV Venus inh, Vaccinia mCherry)
